VLA-4 inh: inhibition in a human VLA-4 binding assay | P13612 | VLA-4 expressing cells, ligand binding flow cytometry | inhibition, % (about 7 µM as worked out from the volumes in the protocol) | hit rate 0.2% among 330,000 | AID 2557; in the data active means inhibition above about 50%
SKN-1 block: blocks SKN-1 activity in C. elegans. AID 624304. C. elegans VP596 Pgst-4::GFP/RFP ratio, acrylamide-induced, 24 h. hit rate 0.49% among 360,000. inhibition, % at 21.8 µM;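 active means interference check ratio from 0.5 to 1.5 plus GFP to RFP signal ratio inhibition reaching or exceeding a fixed threshold, cut at about 30% in these data, passing the limit was not always enough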
Platelet DG rel: platelet dense granule release activity. human platelet-rich plasma, SFLLRN dense granule ATP release, luminescence. inhibition, %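 (compounds screened at 7.5 µM in platelet-rich plasma)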. hit rate 0.22% among 300,000;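 active means mean replicate score, as percent of positive control, at or above 50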
Yeast superoxide: caloric restriction mimetics inhibiting age-related superoxide in yeast; S. cerevisiae aged cells, superoxide DHE fluorescence; active compounds read low; superoxide response (% of plate mean), % at 10 µM; hit rate 0.18% among 330,000;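 active means superoxide response under a set limit, about three screen SD below normal, cut at about 65% in these data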;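 further: yeast aged for seven days with compound at 30 °C before DHE staining; 100% = average MFI of all compound-treated wells on the plate with controls excluded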
ABCB6 inh 2: blocks the human ABCB6 transporter; Q9NP58; K562-ABCB6 porphyrin accumulation, flow cytometry, 1 h; active compounds read low; fluorescence ratio to DMSO, % at 10 µM; hit rate 0.19% among 360,000; AID 602162;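 active means fluorescence ratio to DMSO below 75%, the collection mean minus 3 SD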;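 further: signal is porphyrin accumulated inside mitochondria; 100% equals median channel fluorescence of DMSO control wells; lower ratio means ABCB6 inhibition with less porphyrin fluorescence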
Target sequence (Q9NP58 whole entry, looked up): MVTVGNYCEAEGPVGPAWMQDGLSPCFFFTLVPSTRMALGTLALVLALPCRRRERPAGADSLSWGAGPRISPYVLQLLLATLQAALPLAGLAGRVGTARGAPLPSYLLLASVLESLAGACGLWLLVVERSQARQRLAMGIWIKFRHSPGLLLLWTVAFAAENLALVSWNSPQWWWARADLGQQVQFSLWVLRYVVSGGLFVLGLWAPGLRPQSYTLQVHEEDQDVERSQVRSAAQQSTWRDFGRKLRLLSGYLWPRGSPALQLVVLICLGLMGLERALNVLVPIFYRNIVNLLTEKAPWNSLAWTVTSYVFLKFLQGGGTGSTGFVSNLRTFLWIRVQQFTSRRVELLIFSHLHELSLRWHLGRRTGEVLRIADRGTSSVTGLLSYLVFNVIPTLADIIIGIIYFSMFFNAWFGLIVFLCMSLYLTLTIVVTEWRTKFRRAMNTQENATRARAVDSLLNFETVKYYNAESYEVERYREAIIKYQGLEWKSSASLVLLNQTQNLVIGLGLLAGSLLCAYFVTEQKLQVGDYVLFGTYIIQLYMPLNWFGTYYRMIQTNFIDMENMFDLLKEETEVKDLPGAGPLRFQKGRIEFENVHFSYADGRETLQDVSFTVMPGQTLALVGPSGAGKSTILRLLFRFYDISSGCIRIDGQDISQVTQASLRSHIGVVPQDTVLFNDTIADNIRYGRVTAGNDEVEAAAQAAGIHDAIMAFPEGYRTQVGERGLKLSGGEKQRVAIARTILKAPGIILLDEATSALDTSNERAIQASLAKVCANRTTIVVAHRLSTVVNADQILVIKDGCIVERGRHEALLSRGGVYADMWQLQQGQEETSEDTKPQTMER
* hit, by the source's call; u = inconclusive; x = no result shown. An excerpt weighted towards active compounds, which were near 1.2% of everything screened.

SMILES | VLA-4 inh | SKN-1 block | Platelet DG rel | Yeast superoxide | ABCB6 inh 2
O=C(Nc1ccc2oc(-c3ccccc3)nc2c1)c1cccnc1 | -3.0 | 38.8* | -3.5 | 77.3 | 102.0
COC(=O)[C@@]1(C(C)C)N=C(c2cc(OC)c(OC)c(OC)c2)[C@]2(O1)C(=O)Nc1ccccc12 | x | 5.5 | x | x | 98.0
CN(C)c1ccc(NC(=O)COC(=O)c2ccc3c(c2)OCO3)cc1 | 8.8 | -0.9 | x | 81.2 | 97.0
CCOc1ccc(-c2nnc(-c3ccccc3)o2)cc1 | 9.3 | 37.5* | 8.9 | 90.5 | 93.0
O=S1(=O)N[C@@H](Cc2ccccc2)COc2cccc(N3CCC[C@@H]3CO)c21 | x | 6.4 | x | x | 96.0
CN(C(=O)c1ccccc1NC(=O)C(F)(F)F)c1ccccc1 | 9.0 | -12.2 | -1.0 | 90.3 | 60.0*
CCOCCn1c(COc2ccccc2)nc2ccccc21 | 1.6 | 39.6* | 0.9 | 88.0 | 85.0
COc1ccc(/C=C(\C#N)C(=O)NCC2CCCO2)cc1OC (stereo unspecified) | 7.3 | 36.1* | 4.1 | 97.5 | 96.0
CCN1CCN(c2ncnc3c2c(-c2ccccc2)cn3-c2ccc(F)cc2)CC1 | 5.4 | 51.6* | 3.4 | 91.2 | 101.0
CN(C)CCNC(=O)c1ccc2nc([C@@H]3O[C@H](CO)[C@H](O)[C@H](O)[C@H]3O)[nH]c2c1 | x | 19.4 | x | x | 93.0
NC(CCCCc1ccccc1)c1cccc2ccccc12 (stereo unspecified) | 13.3 | x | 49.9* | 92.0 | x
Cc1c(C(=O)Nc2ccccc2)cnn1-c1ccccc1 | 2.2 | 9.0 | 5.1 | 87.3 | 98.0
CCN(CC)C(=O)c1sc(NC(=O)Cc2ccc(OC)cc2)c(C#N)c1C | 0.6 | 45.5* | 1.7 | 99.3 | 100.0
COc1ccc(N2C(=O)CC(Nc3ccc(C(=O)O)cc3)C2=O)cc1OC (stereo unspecified) | -7.7 | 4.2 | 4.6 | 73.4 | 102.0
COc1cccc(N/C=C/C(=O)c2ccc(C)cc2)c1 | 14.2 | 22.3 | 24.4 | 116.8 | 99.0
CC1CCN(S(=O)(=O)c2ccc3c(c2)C(=NO)c2cc(S(=O)(=O)N4CCC(C)CC4)ccc2-3)CC1 | 0.0 | -23.0 | x | 106.9 | 70.0*
CN1OC[C@@H]2CN(Cc3cc(Cl)cc(Cl)c3)[C@H](c3cccc(-c4ccc(C#N)cc4)c3)C[C@@H]21 | x | -18.5 | x | x | 95.0
CCC1OC2(C)OC(=N)C1(C#N)C(C#N)(C#N)C2c1ccccc1 (stereo unspecified) | -31.1 | 46.8* | -0.3 | 92.6 | 105.0
Cn1c(=O)oc2cc(S(=O)(=O)NC3CCCCC3)ccc21 | -15.3 | 16.7 | 18.8 | 96.3 | 93.0
O=C(COc1ccc([N+](=O)[O-])cc1)NNC(=S)NC(=O)c1ccc(Br)cc1 | 61.0* | 7.0 | 10.0 | 164.5 | 101.0
Cc1[nH]c2ccccc2c1C(=O)C(=O)NCc1nnnn1-c1ccc(F)c(F)c1 | x | 7.0 | x | x | 95.0
CCN(CC)CCN1C(=O)C(O)=C(C(C)=O)C1c1ccccc1[N+](=O)[O-] (stereo unspecified) | -9.0 | 6.4 | 8.9 | 93.7 | 102.0
FC(F)Oc1ccc(C2N=C(c3ccccc3)NO2)cc1 (stereo unspecified) | -19.4 | 34.3* | 4.8 | 99.6 | 98.0
COc1cccc(NC(=S)NCCN2CCOCC2)c1 | 6.2 | -10.2 | -9.6 | 86.4 | 98.0
O=C(COc1ccc(F)cc1)Nc1ccc(S(=O)(=O)Nc2ncccn2)cc1 | 0.4 | 8.5 | -11.9 | 109.9 | 104.0
SMILES | VLA-4 inh | SKN-1 block | Platelet DG rel | Yeast superoxide | ABCB6 inh 2
CCn1c2ccccc2c2cc(NC(=O)CSc3nnc(-c4ccc(OC)c(OC)c4)n3N)ccc21 | -30.1 | 36.4* | 0.4 | 102.1 | 99.0
O=C(c1cccnc1)C1Cc2ccccc2C1=O (stereo unspecified) | 30.5 | 36.4* | 7.4 | 131.8 | 98.0
COc1ccc(NC(=O)CCS(=O)(=O)c2ccc3nc(C)sc3c2)cc1OC | -14.0 | 1.8 | 74.4* | 83.7 | 99.0
CCCNC(=O)C1(C)CCN(C(=O)Cc2ccc(OC)c(OC)c2)C1 (stereo unspecified) | x | 5.7 | x | x | 108.0
Cc1nc2ccccc2cc1OCc1ccc(Cl)cc1 | -7.9 | 89.5* | -4.1 | 112.0 | 88.0
CCC(C)c1ccccc1NC(=O)COC(=O)c1ccc2c(c1)S(=O)(=O)c1ccccc1C2=O (stereo unspecified) | -1.2 | 6.9 | -13.7 | 99.1 | 98.0
COc1ccc(OC)c(S(=O)(=O)NCc2ccccc2)c1 | 10.8 | -2.5 | 5.4 | 105.4 | 68.0*
Oc1ccc(C[C@H]2CNC(=S)N2C[C@H]2CCCN2C[C@H](Cc2ccccc2)N2C[C@H](Cc3ccc(O)cc3)N(CCc3ccccc3)C2=S)cc1 | x | 18.9 | x | x | 101.0
Oc1c(N=Nc2ccc(F)cc2)ccc2ccccc12 | -85.3 | 72.8 | 4.8 | 98.7 | 131.0
CC(C)CNC(=O)C1(C)CCCCCN1Cc1ccccc1-c1ccccc1 (stereo unspecified) | x | 5.0 | x | x | 107.0
Cc1cccc(C)c1NC(=O)C(C1CC1)n1c(-c2ccc(-c3ccccc3)cc2)nc2ccccc21 (stereo unspecified) | x | 1.0 | x | x | x
O=C(Nc1nc2ccccc2s1)c1cc(-c2ccco2)nc2ccccc12 | -23.5 | 4.6 | -1.8 | 92.9 | 97.0
O=C(/C=C/Nc1ccc(Oc2ccccc2)cc1)c1ccco1 | -2.2 | 81.9* | 53.4* | 91.8 | 86.0
CCc1nc2ccc(C(=O)N3CCN(S(=O)(=O)CC)CC3)cn2c1N(CC)C(=O)NCCc1ccccc1 | x | -2.4 | x | x | 98.0
Cc1cnc(-c2nc3ccccc3n2C(C(=O)NC(C)(C)C)c2ccccc2)cn1 (stereo unspecified) | x | -5.3 | x | x | x
C/C(=N\OC(=O)c1ccc(C)cc1)c1sc(C)nc1C | 0.4 | -10.9 | 31.4 | 95.0 | 101.0
NC(=O)CSc1nnc(-c2ccc(O)cc2)n1Cc1ccco1 | -8.6 | -21.1 | 12.9 | 88.5 | 95.0
O=c1cc(-c2ccccc2F)oc2ccccc12 | -13.2 | -6.8 | -0.8 | 93.7 | 93.0
CC(C)(C)NC(=O)CN(C(=O)CCC(=O)Nc1nccs1)c1cccc(C(F)(F)F)c1 | 7.7 | 35.3* | -7.7 | 104.6 | 108.0
Clc1ccccc1-c1nc(-c2cccnc2)no1 | -9.1 | 33.9* | 3.8 | 129.6 | 93.0
CC(=O)N=C1SC2CS(=O)(=O)CC2N1c1cccc(Cl)c1Cl (stereo unspecified) | 20.4 | 40.1* | 3.8 | 98.4 | 96.0
CCC(Cc1ccccc1)NS(=O)(=O)c1c(C)nc2sccn2c1=O (stereo unspecified) | -5.2 | -8.9 | 58.3* | 82.9 | 100.0
COc1cccc(NC(=O)c2ccc3c(c2)OCCO3)c1 | x | -2.1 | 52.0* | x | 102.0
O=C(/C=C\Nc1ccc(Br)cc1)c1cccnc1 | 3.1 | 86.5* | 2.1 | 107.7 | 99.0
C(=C1c2ccccc2-c2ccccc21)c1ccccn1 | x | 51.6* | x | x | 102.0
SMILES | VLA-4 inh | SKN-1 block | Platelet DG rel | Yeast superoxide | ABCB6 inh 2
Cn1c(=O)c2c(nc(SCCN3CCOCC3)n2Cc2ccccc2Cl)n(C)c1=O | -0.8 | 3.9 | 62.6* | 112.8 | u
O=C(COc1ccc(CNC[C@H]2O[C@@H](n3ccc(=O)[nH]c3=O)[C@H](O)[C@@H]2O)cc1)Nc1ccccn1 | x | 10.4 | x | x | 97.0
Cc1ccc(-c2noc(/C=C/c3ccccc3)n2)cc1 | 25.7 | 7.4 | 15.4 | 101.2 | 92.0
CCOc1ccc(NC(=O)CSc2ccc(-c3ccccn3)nn2)cc1 | 10.2 | -11.4 | 1.5 | 102.0 | 89.0
COc1ccc(/C=C/C(=O)c2nc3ccccc3n2CC(=O)c2ccc(OC)cc2)cc1 | -1.9 | 44.5* | -0.6 | 98.3 | 95.0
Cc1ccc(NC(=O)Nc2cccnc2)cc1Cl | -6.3 | -5.0 | 3.8 | 107.5 | 92.0

Source: PubChem BioAssay (several laboratories)
